RORgamma inh – blocks mouse ROR gamma transcriptional activity | P51450 | Drosophila S2 Gal4-RORgamma UAS-luciferase reporter, 20 h | Potency, µM (series often up to 53.6 µM), for inactives: at the top dose activity change, negative = inhibition, usual class: inhibitors | hit rate 5.4% among 310,000 | AID 2551; also: % is scaled to controls: 0 for no effect and ±100 for the full control effect; nearly all actives have a fitted effect of over 60% in size
Target sequence (P51450 whole entry, looked up, the tested form may be a part): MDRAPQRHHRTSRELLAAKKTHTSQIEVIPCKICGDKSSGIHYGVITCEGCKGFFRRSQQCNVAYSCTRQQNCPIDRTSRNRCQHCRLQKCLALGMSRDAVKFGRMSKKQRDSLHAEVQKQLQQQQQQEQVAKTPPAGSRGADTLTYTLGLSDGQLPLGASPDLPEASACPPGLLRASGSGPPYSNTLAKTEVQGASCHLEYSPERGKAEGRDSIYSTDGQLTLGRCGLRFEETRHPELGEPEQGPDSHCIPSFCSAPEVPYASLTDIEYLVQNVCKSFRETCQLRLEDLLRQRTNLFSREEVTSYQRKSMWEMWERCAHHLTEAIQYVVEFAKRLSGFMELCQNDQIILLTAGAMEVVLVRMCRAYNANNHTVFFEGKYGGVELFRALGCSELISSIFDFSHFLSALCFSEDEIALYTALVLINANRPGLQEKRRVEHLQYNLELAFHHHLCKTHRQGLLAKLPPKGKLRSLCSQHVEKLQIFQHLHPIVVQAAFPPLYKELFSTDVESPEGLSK
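Drosophila S2 cells stably expressing Gal4-DBD/mouse RORγ fusion under metallothionein promoter plus UAS-luciferase; compound 1 h, then 700 uM CuSO4 induction for 20 h at ambient temperature; inhibition read as reduced luminescence.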
ATXN viability – cell viability loss in ATXN counter-screen; hit rate 0.49% among 400,000; S2 cells (HEK-293 line with an ATXN2-luciferase reporter) viability, CellTiter-Fluor protease fluorescence, 24 h; Potency, µM (titrated, usually from 56.7 µM), usual class: cytotoxic; also: nearly all actives have a fitted effect of over 40% in size
Gal4-VP16 FLuc – counter-screen for ROR gamma inhibitors: Gal4-VP16 reporter; Potency, µM (highest dose often 53.6 µM), inactives show at the highest dose activity, negative = inhibition, usual class: inhibitors; Drosophila S2 Gal4-VP16 UAS-luciferase, luminescence, 20 h; hit rate 3.5% among 310,000; AID 2546;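 also: Gal4-VP16 expression switched on by copper sulfate through the metallothionein promoter; % is scaled to controls: 0 for no effect and ±100 for the full control effect; nearly all actives have a fitted effect of over 50% in size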
HepG2 viability – kills HepG2 cells in TGF-b inhibitor counter-screen. HepG2 CAGA-GFP viability, ATP luminescence, 18 h. Potency, µM (top dose mostly 46.1 µM), for the others: at the top dose activity change, negative = cytotoxicity, usual class: cytotoxic. hit rate 0.76% among 410,000. AID 588856
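CellTiter-Glo luminescence gave cytotoxicity after 18 hours at 37 degrees C. The cells were HepG2 CAGA-GFP in 1% FBS DMEM, stimulated with 500 pg/mL TGF-beta after compound addition. %Activity was normalised to no-cell wells (complete cell-killing) and DMSO (no toxicity), and curves were fitted and classified.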
TGFb SMAD3 inh – blocks TGF-b signaling. hit rate 1.2% among 410,000. HepG2 CAGA-GFP TGF-b/SMAD3 reporter, GFP fluorescence, 18 h; TGF-beta stimulated, 500 pg/mL final. AID 588855. Potency, µM (titrated, usually from 46.1 µM), for the others: at the highest dose activity, negative = inhibition, actives largely listed as inhibitors; also: % is scaled to controls: 0 for no effect and ±100 for the full control effect; nearly all actives have a fitted effect of over 65% in size
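Read-out: total well GFP (ex488/em500-530) summed from mean per-cell fluorescence. Cells: HEPG2 CAGA-GFP, 1% FBS DMEM, 18 h at 37 degrees C with 500 pg/mL final TGF-beta. Unstimulated wells served as the full-inhibition control; stimulated DMSO wells = 0%.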
ATXN2 expr inh – inhibitors of ATXN2 expression; AID 1745845; HEK-293 ATXN2-luciferase reporter, luminescence, 24 h; Potency, µM (top dose mostly 57 µM), for inactives: at the highest dose activity change, negative = inhibition, actives largely listed as inhibitors; hit rate 0.72% among 360,000; also: % is scaled to controls: 0 for no effect and ±100 for the full control effect; nearly all actives have a fitted effect of over 55% in size
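ATXN2-luciferase reporter cells (luciferase flanked by upstream and downstream ATXN2 gene portions) were treated 24 h at 37 °C with compounds at up to 57 uM. SteadyGlo luminescence gave expression; GF-AFC fluorescence gave viability.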
Active calls of the source: *; i = inactive; ? = inconclusive; · = no result given; [ ] = remark or other dose. Sampled rows, rich in hits. Any-hit rate of the full collection: about 6.1%. Calls follow the shape of the dose curve; as a rule, active = well fitted curve in the direction sought with a large enough effect; inconclusive = small, poorly fitted or top-dose-only effect, or another doubt; inactive = no such curve, though single readings can be large; an effect the other way counts as inactive or inconclusive. Potency is read from the fitted curve at half-maximal effect.

SMILES | RORgamma inh | ATXN viability | Gal4-VP16 FLuc | HepG2 viability | TGFb SMAD3 inh | ATXN2 expr inh
Cc1ccc2nc(COc3ccccc3NC(=O)COc3ccccc3Cl)cc(=O)n2c1 | · | · | · | -20% | -12% | ·
CC(=O)CSc1ncnc2sc3c(c12)CCC(C)C3 (stereo not given) | 3.2µM* | i | ? | -3% | 0% | 23%
C[C@@H]1CN([C@@H](C)CO)S(=O)(=O)c2ccc(C#CC3CCCCC3)cc2O[C@@H]1CN(C)Cc1cccnc1 | · | ? | · | -104% | ? | 28µM*
O=C(NNC(=O)c1cccs1)c1ccccc1 | 1% | i | 5% | 2% | -3% | ·
O=C(NCc1ccc(Cl)cc1)C1CCN(c2nn3cc(-c4ccc(F)cc4)nc3s2)CC1 | · | · | · | -15% | 0% | ·
Cn1ncc2c(N3CCN(c4ccc(Cl)c(Cl)c4)CC3)ncnc21 | 11% | i | -8% | -7% | ? | 0.95µM*
O=C(NC(=S)N1CCCc2ccccc21)c1ccc([N+](=O)[O-])cc1 | ? | i | 6.3µM* | -23% | ? | 28%
Cc1cccc2cc(C#N)c(SCCN3CCCCC3)nc12 | · | i | · | -21% | ? | 25µM*
O=C(O)[C@@H](O)[C@H](O)[C@H](O)[C@@H](O)C(=O)O (tested in a mixture with another compound) | · | i | · | · | · | ·
CCOc1ccccc1C(=O)N/N=C/c1c[nH]c2ccccc12 | 16µM* | i | ? | 0% | 14% | -9%[11.3 µM]
O=C(NCCc1cccs1)c1ccc(Cl)cc1 | 8.9µM* | i | ? | -12% | 16% | -9%
COc1ccc(CNc2nc(-c3cccnc3)nc3ccccc23)c(OC)c1 | 32% | · | 7% | · | · | ·
c1ccc(-c2nc(NCCCn3ccnc3)c3oc4ccccc4c3n2)cc1 | -25% | ? | 2% | 20µM* | ? | ?
COc1ccc2nc3ccccc3nc2c1N | ? | ? | 16µM* | -26% | ? | -18%
COC(=O)c1c(NC(=O)c2ccc(S(=O)(=O)N3CCCCC3C)cc2)sc2c1CCN(C(C)C)C2 (stereo not given) | · | · | · | -33% | 99% | -15%
Cc1cccc(C(=O)Nc2cccc(S(=O)(=O)NCc3ccco3)c2)c1 | · | ? | · | -24% | 0% | -26%
Cc1cc(C=C2C(=O)c3ccccc3C2=O)c(C)n1-c1ccccc1 | 0.063µM* | i | 16µM* | -17% | -1% | -38%
CCOC(=O)c1c(C)[nH]c(C)c1S(=O)(=O)N(C)CC(=O)NCc1ccc(Cl)cc1 | · | i | · | -48% | ? | -11%
O=C(Nc1ccon1)C(Sc1ccccc1)c1ccccc1 (stereo not given) | ? | i | 10% | -16% | ? | -7%
O=S(=O)(NCCc1cn2ccsc2n1)c1ccc(Cl)cc1 | · | · | · | -16% | -17% | ·
COc1ccc(CCNc2nc(=S)[nH]c3cc(OC)c(OC)cc23)cc1OC | 10µM* | i | ? | -9% | -9% | ·
Cc1ccc(NC(=S)N2CC(C)OC(C)C2)cc1C (stereo not given) | 16µM* | i | ? | 18% | 0% | -6%
COc1ccc(NC(=S)N/N=C2\CC(C)(C)Oc3ccc(O)cc32)cc1 | 6.3µM* | i | 5.6µM* | -17% | ? | 7%
COc1ccc2ccccc2c1CNC(C)c1ccccc1 (stereo not given) | -16% | i | -2% | -30% | 4% | ·
CC(/C=C/c1ccc(N(C)C)cc1)=N\N=C1\NC(=O)CC(C(=O)Nc2ccccc2)S1 (stereo not given) | 2.2µM* | i | 3.5µM* | 2% | 16µM* | 4%
CC1=C(C(=O)OCc2ccccc2)C(c2ccccc2Cl)NC(=O)N1CCCCCC(=O)O (stereo not given) | 1.8µM* | i | -10% | -4% | -4% | 5%

Bioassay records (PubChem)
